Mcl1-Noxa inh = disrupts binding of human Mcl-1 to Noxa peptide. Q07820. TR-FRET Mcl-1/Noxa peptide binding, 2 h. 220,000 compounds, 1.5% hits. AID 1022. inhibition, % at 21.7 µM;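 active = compounds that cut the protein-peptide binding signal by more than 50% relative to plate controls in a single-dose test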;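 note: His-tagged Mcl-1 with rhodamine Noxa BH3 peptide and terbium anti-His antibody; 0% = Mcl-1 plus Noxa peptide wells and 100% = peptide-only wells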
14-3-3 Bad PPI = disrupts binding of bovine 14-3-3 zeta to phospho-Bad peptide; 220,000 compounds, 0.71% hits; inhibition, % at 21.7 µM; AID 781; TR-FRET 14-3-3zeta/Dy647-pBad peptide displacement, 1 h;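 active = inhibition above about 70%, limit read from the data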;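 note: 0% = full 14-3-3 plus peptide FRET controls and 100% = background without 14-3-3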
Target sequence (P63103 whole entry, looked up): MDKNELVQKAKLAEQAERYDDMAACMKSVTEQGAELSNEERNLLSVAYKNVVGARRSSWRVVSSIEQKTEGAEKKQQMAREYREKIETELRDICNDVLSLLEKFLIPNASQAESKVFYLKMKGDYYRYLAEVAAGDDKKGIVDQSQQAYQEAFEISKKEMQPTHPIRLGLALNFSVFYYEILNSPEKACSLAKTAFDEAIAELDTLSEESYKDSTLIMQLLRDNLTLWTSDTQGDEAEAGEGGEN
NCF1 inh = inhibitors of human p47phox binding; P14598; p47phox/p22phox peptide binding, fluorescence polarization, 2 h; inhibition, % at 24.7 µM; 220,000 compounds, 0.53% hits; AID 1274;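 active = inhibition above about 30%, limit read from the data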;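 note: 0% = p47phox with labelled peptide and 100% = labelled peptide alone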
Target sequence (P14598 whole entry, looked up): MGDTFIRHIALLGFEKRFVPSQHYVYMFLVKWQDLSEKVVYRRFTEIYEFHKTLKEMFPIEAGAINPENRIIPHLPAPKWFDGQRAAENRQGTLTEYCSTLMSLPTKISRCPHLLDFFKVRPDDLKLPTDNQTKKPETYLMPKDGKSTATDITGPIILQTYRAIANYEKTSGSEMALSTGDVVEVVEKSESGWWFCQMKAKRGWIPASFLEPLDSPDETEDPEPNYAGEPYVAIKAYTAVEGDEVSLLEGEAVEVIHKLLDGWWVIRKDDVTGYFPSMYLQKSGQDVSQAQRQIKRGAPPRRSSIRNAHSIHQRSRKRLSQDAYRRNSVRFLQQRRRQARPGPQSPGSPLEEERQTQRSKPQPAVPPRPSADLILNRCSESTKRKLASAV
Mcl1 Bid PPI = disrupts binding of human Mcl-1 to Bid peptide; TR-FRET Mcl-1/Bid-Dy647 peptide binding, 1536-well; inhibition, % at 21.7 µM; 220,000 compounds, 0.97% hits; AID 1021;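 active = compounds that cut the binding signal by more than half at the single screening dose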;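 note: His-tagged Mcl-1 with europium anti-His antibody binding Bid BH3 peptide; 0% = Mcl-1 plus peptide wells and 100% = peptide-only wells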
Mcl-1 Bim block = disrupts Bim peptide binding to human Mcl-1 | Q07820 | Bead-based flow cytometry, Bim peptide-Mcl-1 binding | inhibition, % at 10 µM | 190,000 compounds, 0.1% hits; in the data active = inhibition above about 40%;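 note: 0% = no compound tracer wells and 100% = peptide blocker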
Active calls of the source: *; . = no result given; [ ] = another dose, or the depositor's remark. The list is not random: actives were taken first. Their share in the collection is about 3.1%.

SMILES | Mcl1-Noxa inh | 14-3-3 Bad PPI | NCF1 inh | Mcl1 Bid PPI | Mcl-1 Bim block
CCOC(=O)c1ccc(NC(=S)N2CCN(CCNC3=CC(=O)CC(C)(C)C3)CC2)cc1 | 16 | -6 | 1 | -35 | 0
COc1cccc(CNC(=O)C2CCN(S(=O)(=O)N3CCCCC3)CC2)c1 | 10 | -1 | 4 | 92* | 3
O=C(Nc1ccccc1)NC1CCCCNC1=O (stereo not drawn) | -16 | 0 | -3 | -2 | .
CCN(CCO)c1nc(SC)nc2c1sc1nc(-c3ccco3)c3c(c12)CCC3 | 99* | 6 | -32 | 52* | 5
COC(=O)c1ccccc1NC(=O)CSCC(=O)Nc1ccc(F)cc1 | -3 | 6 | -7 | -26 | -1
Cn1c(SCC(=O)NCCNC(=O)CSc2nnc(C(F)(F)F)n2C)nnc1C(F)(F)F | -2 | -1 | -7 | 7 | -2
C[C@H]1CC[C@H]2C(=O)N[C@H](Cc3ccccc3)C(=O)N2[C@@H]1c1ccccc1 | -8 | -5 | -8 | -7 | -3
N#Cc1ccc(NC(=S)NC(=O)CCc2ccc(S(=O)(=O)N3CCOCC3)cc2)cc1 | 22 | -13 | -8 | -16 | -3
Nc1nnc(SCC(=O)c2cccc([N+](=O)[O-])c2)s1 | 10 | -1 | 8 | -7 | -1
O=C(O)CCCN=Cc1c(O)c2ccccc2oc1=O | 7 | -2 | 2 | 2 | 1
C/C(C/C(C)=C1/SC(=S)NC1=O)=C1\SC(=S)NC1=O | 73* | 37 | -33 | 78* | -1
COc1ccc(C(c2c(C)[nH]n(C(N)=S)c2=O)C(C#N)C#N)cc1 (stereo not drawn) | -50 | -19 | -7 | -57 | -6
CCCC(=O)NNc1c2ccccc2nc2ccccc12 | 20 | -8 | -9 | -24 | -3
COc1cc(C(c2nnnn2C(C)(C)C)N2CCN(c3nc4ccccc4s3)CC2)ccc1O (stereo not drawn) | 73* | -10 | -1 | 4 | 10
COCCNC(=O)COC(=O)c1cc(-c2ccc(OC)cc2)nc2ccccc12 | 13 | 12 | -12 | 2 | -5
COC(=O)C1=C(C)N=C2SC(C#N)=C(N)N2C1c1ccc(OCc2ccccc2)cc1 (stereo not drawn) | -6 | -12 | -21 | 11 | -5
Cc1ccc(S(=O)(=O)C(C)C(=O)c2ccc3c(c2)OCCO3)cc1 (stereo not drawn) | 24 | 17 | 0 | 26 | -3
COc1ccccc1NS(=O)(=O)c1ccc(N/N=C/c2ccccc2OCC(=O)O)c([N+](=O)[O-])c1 | 24 | -12 | -17 | 0 | -3
CCN(CC)c1ccc(NC(=O)COC(=O)c2cccs2)cc1 | 30 | -10 | 0 | -23 | -5
CC(NCc1ccc2c(c1)OCO2)C(=O)NC1CCCc2ccccc21 (stereo not drawn) | 19 | 45 | -9 | 69* | -2
C=CCN=C1SC(C)(C)C(=O)N1S(=O)(=O)c1ccc(C)cc1 | 7 | 95* | -4 | -22 | 1
O=C(O)/C(=C\c1ccccc1Cl)c1ccc(S(=O)(=O)N2CCCCC2)s1 | 62* | 6 | 0 | 36 | 0
O=C(CN1CCN(C2CCCCC2)CC1)NCCC1=CCCCC1 | 33 | 57 | -5 | 51* | 3
Cc1nc2ccccn2c1C(=O)N=Nc1c(O)n(CCC(C)C)c2ccccc12 | -1 | -3 | 16 | 34 | -3
O=C(O[C@@H]1Cc2c(O)cc(O)cc2O[C@@H]1c1cc(O)c(O)c(O)c1)c1cc(O)c(O)c(O)c1 | 95* | 69 | -27 | 1 | 0
SMILES | Mcl1-Noxa inh | 14-3-3 Bad PPI | NCF1 inh | Mcl1 Bid PPI | Mcl-1 Bim block
c1cc(Nc2cccc3nccnc23)c2nccnc2c1 | 21 | 0 | -45 | -16 | 2
COc1ccc2cc3cc(C(=O)Nc4cc(OC)c(OC)c(OC)c4)oc3nc2c1 | 9 | . | -4 | -30 | -3
Cc1ccc(C2=NN=C(NC(=O)CSc3nnc4c5ccccc5n(C)c4n3)SC2)cc1 | 63* | 4 | 14 | -3 | -1
Cc1ccc2nc(SCC(=O)NCc3ccco3)c(C#N)cc2c1 | -24 | -13 | 33* | -6 | -4
Cc1ccccc1NC(=O)CSc1ccsc1[N+](=O)[O-] | 71* | 18 | 5 | -61 | -5
O=C(O)CCCNc1ccc(S(=O)(=O)Nc2ccccc2C(=O)O)cc1C(=O)O | 60* | 6 | -9 | 22 | -4
CCc1nc(Nc2ccc3c(c2)OCO3)c2oc3ccccc3c2n1 | 35 | 70*[fluorescence artefact?] | -9 | 0 | 0
Cc1ccc(C2c3c(oc4ccccc4c3=O)C(=O)N2c2nncs2)cc1 (stereo not drawn) | 0 | 5 | 6 | -13 | .
COC(=O)CSc1nc(C)c(C)c(C)c1C(N)=O | 25 | -3 | -5 | 70* | 0
CSc1nnc(NC(=O)c2cc(=O)c3cc(C)cc(C)c3o2)s1 | 30 | 1 | -8 | -7 | .
CC1CCCC(NC2CCCCNC2=O)C1 (stereo not drawn) | -11 | 11 | -5 | 83* | 2
COc1ccc(NC(=O)CN2C(=O)C(C)Oc3ccccc32)cc1 (stereo not drawn) | -2 | -4 | -1 | 1 | 0
COc1ccc(Oc2cc(C(F)(F)F)nc(N(C)C)n2)cc1 | 22 | -8 | -6 | -37 | 0
COc1ccccc1Nc1ccc(Nc2ccccc2OC)nn1 | 13 | -6 | -14 | -49 | -4
CCN(CC)C(=O)Oc1nnc(SC(C)C)n1-c1ccc(Cl)cc1 | -13 | 1 | -1 | -18 | .
O=Cc1ccc(OCC(=O)N2CCOCC2)cc1 | -11 | -5 | -6 | -34 | -2
Cc1ccc(O)c(C(=O)c2cnn(C(=O)COc3ccccc3C#N)c2)c1 | 31 | 31 | 32* | 18 | .
COC(=O)CCN(C(=O)c1ccc2c(c1)OCO2)c1ccccn1 | -11 | -2 | -13 | -4 | -2
OC(COCC1COc2ccccc2O1)CN1CCN(c2ccccn2)CC1 (stereo not drawn) | 23 | 80* | 8 | 9 | -1
CCNC(=O)c1cc(S(=O)(=O)N(C)C)c(Cl)cc1Cl | 28 | 88* | -4 | 72* | 2
CC(=O)Nc1ccc2ccccc2c1 | 8 | 92*[fluorescence artefact?] | -9 | -12 | -2
CC1CCN(CCCn2c(=S)[nH]c3c(sc4ccc([N+](=O)[O-])cc43)c2=O)CC1 | 48 | -8 | 0 | -41 | 1
Cc1ccc(C(=O)NCC(=O)N2CCN(c3ncccn3)CC2)s1 | 19 | 8 | -6 | 65* | 0
O=C(NNC(=O)c1ccccc1Cl)c1cccs1 | 0 | 6 | -6 | -19 | -3
O=C(/C=C/c1ccc(F)cc1)Nc1ccc(S(=O)(=O)Nc2ncccn2)cc1 | 8 | -4 | 120* | -16 | .
CCOC(=O)C1=C(N)Oc2c(oc(CO)cc2=O)C1c1ccccc1 (stereo not drawn) | 9 | 1 | -1 | 1 | 17
CCOC(=O)CC(=O)NC(C)(C)CCCCC(C)(C)NC(=O)CC(=O)OCC | -2 | -2 | -2 | -15 | .
CN(C)c1ccc(-c2nn3c(-c4ccc(Cl)cc4Cl)nnc3s2)cc1 | 87* | 67 | 22 | 93* | -5
